Test results: PubChem BioAssay (Tox21)
Records with an inconclusive call do not appear. A call without a number means that no potency is given here. Unmarked numbers belong to inactive results. Activity calls are given as the source filed them. The call rests on the fitted dose curve.

target: Beta-2 adrenergic receptor (Homo sapiens) (UniProt P07550); assay: Adrenergic beta2 receptor (ADRB2) small molecule antagonists, cell-based qHTS assay (AID 1963592); settings: CHO-ADRB2 cells, isoproterenol-stimulated cAMP HTRF ratio, 0.5 h; series mostly up to 92.4 µM; further: nearly all actives have a fitted effect of over 50% in size
Source text: U.S. Tox21 Program National Center for Advancing Translational Sciences [NCATS] Division of Preclinical Innovation [DPI] U.S. Environmental Protection Agency [EPA] National Institutes of Environmental Health Sciences [NIEHS] National Toxicology Program [NTP] U.S. Food and Drug Administration [FDA] Tox21 Assay Overview: Beta adrenergic receptors (Beta-ARs) belong to the G-protein coupled receptor (GPCR) superfamily, includes three subtypes - beta1, beta2, and beta3. Beta1-AR is the predominant receptor subtype expressed in the heart, and beta2-AR is expressed in the kidney, lung, blood vessel and in the heart, and beta3 is found in the adipocytes. Beta1 and 2 ARs couple to Gs protein and elevate cyclic adenosine mono phosphate (cAMP), which activates protein kinase A and leads to the downstream signaling responsible for the physiological actions. Beta-AR agonists or antagonists are the most prescribed therapeutic agents for heart failure and asthma, and these were one of the first target receptors for the rational drug design. Tox21 10K compound library was screened using the cAMP-Gs dynamic assay (Cisbio Bioassays, Shelton, CT) to identify agonists/antagonists of the Gs-coupled human adrenergic, beta2 receptor (ADRB2) in the CHO-ADRB2 cell line (Codex BioSolutions, Inc. Gaithersburg, MD), which stably over-expresses ADRB2. The principle of cAMP-Gs dynamic assay is based on HTRF technology, which facilitates the fluorescence resonance energy transfer (FRET) between donor Europium cryptate and acceptor d2-labeled cAMP. The cAMP generated within cells competes with the red acceptor, d2-labled cAMP, for binding to the monoclonal anti-cAMP-cryptate (Europium donor). An increase in intracellular cAMP leads to the disruption of FRET signal, and the signal is inversely proportional to the cAMP concentration. Propranolol HCl (Sigma-Aldrich, St. Louis, MO) was used as a positive control in the screening.
Tox21 Assay Protocol Summary: CHO-ADRB2 cells were dispensed at 1,000/well in 4uL assay medium into white/solid 1536-well plates (Greiner Bio-One North America Inc., Monroe, NC) using a Multidrop Combi dispenser (ThermoFisher Scientific, Waltham, MA). The assay plates were incubated at 37C and 5% CO2 for an overnight (18-20hr). Then positive control and test compounds dissolved in DMSO were transferred to the assay plates at 23nL using a Pintool station (Wako, San Diego, CA). Following the compound and positive control transfer, 1uL agonist-stimulation mix containing 1nM Isoproterenol HCl, 100uM IBMX and 25uM Ro-20-1724 was added to each well of the assay plates using BioRAPTR Flying Reagent Dispenser (FRD, Beckman Coulter, Brea, CA). The assay plates were incubated at room temperature for 0.5hr. Then 2.5ul each d2-labled cAMP and anti-cAMP-cryptate solutions were added separately to each well of the assay plates using an FRD and the assay plates were incubated at room temperature for 1hr. The fluorescence signal was measured at two different wavelengths (665nm and 615nm) using an Envision plate reader (Perkin Elmer, Shelton, CT). Data were expressed as the ratio of 665 nm/615 nm.

Beta-2 adrenergic receptor (Homo sapiens), sequence (P07550 whole entry, looked up): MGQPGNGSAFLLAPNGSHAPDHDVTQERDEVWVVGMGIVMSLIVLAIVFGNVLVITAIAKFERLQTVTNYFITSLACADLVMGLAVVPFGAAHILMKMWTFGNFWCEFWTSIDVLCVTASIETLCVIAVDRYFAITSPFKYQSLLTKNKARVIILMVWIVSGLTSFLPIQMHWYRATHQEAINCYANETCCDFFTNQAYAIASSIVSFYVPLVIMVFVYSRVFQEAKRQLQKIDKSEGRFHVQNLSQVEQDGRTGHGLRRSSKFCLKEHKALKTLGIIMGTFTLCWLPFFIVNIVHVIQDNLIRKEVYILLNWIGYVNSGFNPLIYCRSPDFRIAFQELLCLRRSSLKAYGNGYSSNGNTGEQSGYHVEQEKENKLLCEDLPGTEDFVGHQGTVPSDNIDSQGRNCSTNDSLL

| Compound | activity change, negative = inhibition | Potency |
| --- | --- | --- |
| CCCCCCCCCCCCCCN(C)C | -1.54% [at 19 µM] |  |
| CC(=O)OC(C)c1ccccc1 (stereo not given) |  | inactive |
| Nc1nc(N)c(-c2ccccc2)s1 |  | inactive |
| COc1cc(C(C)C)ccc1C | -2.77% [at 19 µM] |  |
| CCC(C(=O)O)c1ccc(N2Cc3ccccc3C2=O)cc1 (stereo not given) |  | inactive |
| C(=C/c1ccccc1)/c1ccccc1 |  | inactive |
| CCNC(=O)NCCCOc1cccc(CN2CCCCC2)c1 |  | inactive |
| SC1CCCCC1 |  | inactive |
| CCOC(=O)OCC/C(SC(=O)OCC)=C(\C)N(C=O)Cc1cnc(C)nc1N |  | inactive |
| Oc1ccc(C(O)CNCCCCCCNCC(O)c2ccc(O)c(O)c2)cc1O (stereo not given) |  | inactive |
| Cc1ccc2oc(CN(Cc3ccccc3)C(=O)Nc3c(F)cc(F)cc3F)c(-c3ccc(Cl)cc3)c2c1 |  | inactive |
| CCCCCCCCCCCc1ccccc1 |  | inactive |
| CC(C)(O)c1ccc(CNC(=O)c2cccnc2Oc2ccc(F)cc2)cc1 |  | inactive |
| CCN(CC)c1cccc(C)c1 |  | inactive |
| CCCCCCCCCCCCCOP(=O)(O)O |  | inactive |
| CC1=C2[C@H](/C=C(\C)C(=O)O)CC[C@@H](C)[C@H]2CC1 |  | inactive |
| CCOc1nc2cccc(C(=O)O)c2n1Cc1ccc(-c2ccccc2-c2nn[nH]n2)cc1 |  | inactive |
| CC1=NC(C)OC1C (stereo not given) |  | inactive |
| NCC1CCC(C(=O)Oc2ccc(CCC(=O)O)cc2)CC1 (stereo not given) |  | inactive |
| COc1ccc(S(=O)(=O)N2c3ccc(Cl)cc3[C@@](O)(c3ccccc3Cl)[C@H]2C(=O)N2CCC[C@@H]2C(N)=O)cc1OC |  | inactive |

| Compound | activity change, negative = inhibition | Potency |
| --- | --- | --- |
| CC[N+](CC)(CCNC(=O)C(=O)NCC[N+](CC)(CC)Cc1ccccc1Cl)Cc1ccccc1Cl |  | inactive |
| O=C1OC(O)C(C(Cl)Cl)=C1Cl (stereo not given) |  | inactive |
| Cc1ccc(N)nc1 |  | inactive |
| Oc1cc(O)c(Cl)cc1Cl |  | inactive |
| CN1Cc2cc(C(=O)N3CCC(C4CCNCC4)CC3)ccc2N[C@@H](CC(=O)O)C1=O |  | inactive |
| CCOC(=O)[C@H](C)O |  | inactive |
| CCCCOCCOC(=O)CCCCCCCCC(=O)OCCOCCCC |  | inactive |
| CC(=O)NO |  | inactive |
| O=CCCc1ccccc1 |  | inactive |
| c1ccc(CN(CC2=NCCN2)c2ccccc2)cc1 |  | inactive |
| O=C(CCCCCCCCC#CI)Oc1ccccc1 |  | inactive |
| OCCN(CCO)CCN(CCO)CCO |  | inactive |
| O=C(Oc1ccccc1)c1ccccc1C(=O)Oc1ccccc1 |  | inactive |
| Cc1cc(SC2=C(O)C[C@@](CCc3ccc(N)cc3)(C(C)C)OC2=O)c(C(C)(C)C)cc1CO |  | inactive |
| CC(=O)Nc1ccc(C)cc1C |  | inactive |
| CC[C@@H](CO)NCCN[C@@H](CC)CO |  | inactive |
| O=C(OCC(COC(=O)c1ccccc1)(COC(=O)c1ccccc1)COC(=O)c1ccccc1)c1ccccc1 |  | inactive |
| O=S1OCCO1 |  | inactive |
| C/C(=C(\CCOP(=O)(O)O)SC(=O)c1ccccc1)N(C=O)Cc1cnc(C)nc1N | 2.25% [at 8.39 µM] |  |
| OC1OCCOC1O (stereo not given) |  | inactive |
